The target in assay [1] is RAF proto-oncogene serine/threonine-protein kinase (Homo sapiens) (UniProt P04049). Conditions: at 1 µM.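 Further: values are the mean percent inhibition of CRAF.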
For assay [2], the target named is T1, Interleukin-1 receptor-associated kinase 4 (Homo sapiens) (UniProt Q9NWZ3).
T1 sequence (whole entry): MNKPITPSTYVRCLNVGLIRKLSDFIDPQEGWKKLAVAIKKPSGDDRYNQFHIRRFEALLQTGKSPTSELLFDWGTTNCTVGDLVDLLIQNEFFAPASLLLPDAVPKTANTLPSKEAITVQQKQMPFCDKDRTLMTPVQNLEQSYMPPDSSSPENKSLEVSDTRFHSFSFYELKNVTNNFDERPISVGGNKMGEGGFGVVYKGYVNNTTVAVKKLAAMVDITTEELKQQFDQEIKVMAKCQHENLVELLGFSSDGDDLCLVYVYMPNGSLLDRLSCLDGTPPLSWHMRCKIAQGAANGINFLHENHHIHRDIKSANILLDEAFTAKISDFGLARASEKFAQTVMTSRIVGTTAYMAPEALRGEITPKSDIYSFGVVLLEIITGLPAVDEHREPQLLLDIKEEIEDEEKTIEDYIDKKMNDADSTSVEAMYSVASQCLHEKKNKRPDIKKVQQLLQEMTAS
To be noted: at 0.1 µM.

Assay [3] deals with T1, Interleukin-1 receptor-associated kinase 4 (Homo sapiens). Conditions: at 1 µM.
For assay [4], the target named is Leucine-rich repeat serine/threonine-protein kinase 2 (Homo sapiens) (UniProt Q5S007). Conditions: at 0.1 µM.
For assay [5] the target is unchanged. To be noted: at 1 µM.
The subject of assay [6] is Leucine-rich repeat serine/threonine-protein kinase 2 (Homo sapiens), Q5S007 [G2019S]. Conditions: at 0.1 µM.
For assay [7] the test system is unchanged. To be noted: at 1 µM.

The structures appear in SMILES notation. Where “and” joins values, the source holds several entries; their conditions need not be identical. Identical values can stand only once.

31 compounds from ChEMBL document CHEMBL1961873, “Compounds: GSK PKIS; Assays: Nanosyn kinase panel” (2012) can be followed below.

Chain of Leucine-rich repeat serine/threonine-protein kinase 2 (Homo sapiens), Q5S007 [G2019S] (Q5S007 whole entry G2019S): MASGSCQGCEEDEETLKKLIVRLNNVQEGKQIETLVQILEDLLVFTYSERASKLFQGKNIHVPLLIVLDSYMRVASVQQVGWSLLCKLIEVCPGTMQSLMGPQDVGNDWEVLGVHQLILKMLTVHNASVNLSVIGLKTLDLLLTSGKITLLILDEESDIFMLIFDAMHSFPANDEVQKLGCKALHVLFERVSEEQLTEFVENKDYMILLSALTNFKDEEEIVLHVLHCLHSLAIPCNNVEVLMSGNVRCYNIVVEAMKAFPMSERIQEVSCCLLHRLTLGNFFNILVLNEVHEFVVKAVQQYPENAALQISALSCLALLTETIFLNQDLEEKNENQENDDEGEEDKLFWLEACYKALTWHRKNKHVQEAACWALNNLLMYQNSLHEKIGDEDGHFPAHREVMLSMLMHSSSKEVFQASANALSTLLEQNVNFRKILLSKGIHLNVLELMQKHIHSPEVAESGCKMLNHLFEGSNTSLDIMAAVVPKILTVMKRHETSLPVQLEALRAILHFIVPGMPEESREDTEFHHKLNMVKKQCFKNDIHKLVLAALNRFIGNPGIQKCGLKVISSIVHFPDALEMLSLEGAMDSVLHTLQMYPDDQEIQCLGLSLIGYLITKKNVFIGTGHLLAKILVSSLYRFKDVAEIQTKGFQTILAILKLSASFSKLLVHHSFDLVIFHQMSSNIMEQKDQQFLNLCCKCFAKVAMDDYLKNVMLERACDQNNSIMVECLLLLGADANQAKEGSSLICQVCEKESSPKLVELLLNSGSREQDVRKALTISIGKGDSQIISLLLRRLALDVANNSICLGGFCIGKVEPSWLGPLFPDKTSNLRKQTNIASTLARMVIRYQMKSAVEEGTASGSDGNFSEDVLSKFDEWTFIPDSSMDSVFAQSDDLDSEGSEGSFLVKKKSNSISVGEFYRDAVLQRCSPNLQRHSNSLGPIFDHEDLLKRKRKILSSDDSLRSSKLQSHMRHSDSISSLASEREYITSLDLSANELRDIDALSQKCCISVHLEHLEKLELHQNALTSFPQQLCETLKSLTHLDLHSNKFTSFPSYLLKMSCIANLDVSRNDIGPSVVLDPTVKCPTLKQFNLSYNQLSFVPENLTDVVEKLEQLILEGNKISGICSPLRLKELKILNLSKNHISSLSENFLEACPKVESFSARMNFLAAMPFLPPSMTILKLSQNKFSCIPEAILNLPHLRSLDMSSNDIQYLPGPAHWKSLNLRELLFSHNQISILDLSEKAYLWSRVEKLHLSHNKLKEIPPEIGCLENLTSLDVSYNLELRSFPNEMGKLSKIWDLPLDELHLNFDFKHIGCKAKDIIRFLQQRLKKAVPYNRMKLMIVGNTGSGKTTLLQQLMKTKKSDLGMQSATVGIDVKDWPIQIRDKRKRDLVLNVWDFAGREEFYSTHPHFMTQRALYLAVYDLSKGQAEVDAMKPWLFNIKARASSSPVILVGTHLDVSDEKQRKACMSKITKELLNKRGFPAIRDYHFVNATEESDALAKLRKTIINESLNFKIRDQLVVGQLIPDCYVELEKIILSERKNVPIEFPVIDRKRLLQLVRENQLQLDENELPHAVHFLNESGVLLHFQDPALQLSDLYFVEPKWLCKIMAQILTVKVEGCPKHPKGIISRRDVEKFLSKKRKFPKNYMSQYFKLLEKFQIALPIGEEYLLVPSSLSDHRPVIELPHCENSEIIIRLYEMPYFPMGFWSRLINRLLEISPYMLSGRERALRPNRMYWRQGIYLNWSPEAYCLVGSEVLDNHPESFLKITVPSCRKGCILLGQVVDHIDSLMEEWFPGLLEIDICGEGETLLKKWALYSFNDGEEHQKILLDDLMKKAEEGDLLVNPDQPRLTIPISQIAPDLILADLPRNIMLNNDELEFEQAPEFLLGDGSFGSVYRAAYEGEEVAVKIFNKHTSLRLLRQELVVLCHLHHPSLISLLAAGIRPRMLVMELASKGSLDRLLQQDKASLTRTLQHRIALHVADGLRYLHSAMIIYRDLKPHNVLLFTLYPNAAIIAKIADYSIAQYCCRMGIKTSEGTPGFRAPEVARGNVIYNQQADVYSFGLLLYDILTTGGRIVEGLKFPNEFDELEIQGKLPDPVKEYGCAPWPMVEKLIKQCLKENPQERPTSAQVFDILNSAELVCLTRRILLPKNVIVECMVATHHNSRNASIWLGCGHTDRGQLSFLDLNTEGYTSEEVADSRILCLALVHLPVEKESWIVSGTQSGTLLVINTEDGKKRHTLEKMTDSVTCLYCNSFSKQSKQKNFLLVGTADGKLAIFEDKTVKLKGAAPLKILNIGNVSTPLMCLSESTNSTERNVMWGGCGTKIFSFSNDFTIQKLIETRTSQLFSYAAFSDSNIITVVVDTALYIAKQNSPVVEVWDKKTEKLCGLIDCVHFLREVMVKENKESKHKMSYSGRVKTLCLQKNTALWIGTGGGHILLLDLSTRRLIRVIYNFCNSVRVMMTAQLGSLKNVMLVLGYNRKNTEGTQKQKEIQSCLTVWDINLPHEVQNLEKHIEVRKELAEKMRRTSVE
Chain of Leucine-rich repeat serine/threonine-protein kinase 2 (Homo sapiens) (Q5S007 whole entry): as the sequence (Q5S007 whole entry G2019S) above, with S2019G counted along it
Chain of RAF proto-oncogene serine/threonine-protein kinase (Homo sapiens) (P04049 whole entry): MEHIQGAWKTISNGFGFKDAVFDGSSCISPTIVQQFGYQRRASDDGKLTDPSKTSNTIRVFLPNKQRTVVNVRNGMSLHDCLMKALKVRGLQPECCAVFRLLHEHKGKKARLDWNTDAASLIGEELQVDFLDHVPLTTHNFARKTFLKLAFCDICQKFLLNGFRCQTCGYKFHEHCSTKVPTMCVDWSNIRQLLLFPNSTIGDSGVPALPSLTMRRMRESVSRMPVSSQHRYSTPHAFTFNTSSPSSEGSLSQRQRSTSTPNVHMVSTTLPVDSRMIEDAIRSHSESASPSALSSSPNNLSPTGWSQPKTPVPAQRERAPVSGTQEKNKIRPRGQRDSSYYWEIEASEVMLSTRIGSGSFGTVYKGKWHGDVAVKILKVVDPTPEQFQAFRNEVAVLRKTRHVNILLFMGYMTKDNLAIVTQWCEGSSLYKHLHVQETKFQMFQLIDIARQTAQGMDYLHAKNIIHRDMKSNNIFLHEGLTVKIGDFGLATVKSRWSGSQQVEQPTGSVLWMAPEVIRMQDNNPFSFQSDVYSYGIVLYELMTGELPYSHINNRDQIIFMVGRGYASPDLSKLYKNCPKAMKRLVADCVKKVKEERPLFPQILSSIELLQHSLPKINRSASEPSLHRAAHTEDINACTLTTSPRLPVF

Consider `FC(F)(F)CNc1nccc(-c2cnn3ncccc23)n1`, for which the inhibition – broadly, the change of the read-out against control, counted positive when it falls – in assay [1] was -1%; in assay [2], 0.77%; in assay [3], 1.21%; in assay [4] it was 3.07%; in assay [5] it was 8.2%; in assay [6], 5.03%. Also, in assay [7], the inhibition turned out to be 9.11%.

`O=C(O[C@H]1CN[C@H](C#Cc2cc3ncnc(Nc4ccc5c(ccn5Cc5cc(F)ccc5F)c4)c3s2)C1)N1CCOCC1`: the inhibition was -3.01% in assay [1]; 3.45% in assay [2]; 2.43% in assay [3]; 3.48% in assay [4]; 6.3% in assay [5]; 3.23% in assay [6]. In addition, in assay [7], the inhibition is 5.91%.

Take `Nc1ncnc2occ(-c3ccc(NC(=O)Nc4cc(C(F)(F)F)ccc4F)cc3)c12`: the inhibition in assay [1] is -6.08% and -5.86%; in assay [2] it was -1.81% and -1.2%; in assay [3], 1.77% and -0.37%; in assay [4] it was 13.6% and 6.55%; in assay [5], 18.1% and 19.4%; in assay [6], 8.38% and 6.37%. The inhibition in assay [7] is 35.4% and 28.6%.

For `Nc1nccc(-c2c(-c3ccc(F)cc3)ncn2C2CCNCC2)n1`, the inhibition is 8.14% and -2.89% in assay [1]; 3.05% and 0.88% in assay [2]; -1.58% and -0.23% in assay [3]; -1.76% and 1.62% in assay [4]; 3.33% and 3.21% in assay [5]; 0.34% and 3.78% in assay [6]. Moreover, in assay [7], the inhibition was 4.42% and 3.38%.

With `CNC(=O)c1sc(-n2cnc3cc(OC)c(OC)cc32)cc1OCc1ccccc1C(F)(F)F`, the inhibition worked out at 0.72% in assay [1]; 2.12% in assay [2]; 1.97% in assay [3]; 2.86% in assay [4]; 9.7% in assay [5]; 3.5% in assay [6]. Also, the inhibition in assay [7] amounted to 7.21%.

For `CCS(=O)(=O)c1ccc(OC)c(Nc2ncc(-c3cccc(F)c3)o2)c1`, the inhibition was -3.37% in assay [1]; 2.36% in assay [2]; 5.42% in assay [3]; 2.2% in assay [4]; 14.5% in assay [5]; 6.1% in assay [6]. For the same compound, the inhibition in assay [7] came out at 27.9%.

In the case of `CC1=C(C(=O)Nc2ccc3[nH]nc(C)c3c2)C(c2ccc(C(F)(F)F)cc2)CC(=O)N1` (configuration not stated), the inhibition was -1.39% in assay [1]; -3.01% in assay [2]; 1.5% in assay [3]; 5.54% in assay [4]; 21.3% in assay [5]; 9.85% in assay [6]. In addition, the inhibition in assay [7] was found to be 49.5%.

`CN1CCN(Cc2ccc(-c3cc4ncnc(Nc5ccc(OCc6cccc(F)c6)c(Cl)c5)c4s3)o2)CC1`: the inhibition in assay [1] is -2.88% and 11.7%; in assay [2], 0.28% and 1.52%; in assay [3] it was 0.56% and 2.95%; in assay [4], 2.03% and 2.75%; in assay [5], 6.29% and 5.13%; in assay [6], 4.59% and 4.9%. In addition, in assay [7], the inhibition was 7.45% and 5.92%.

For the compound `COc1cccc(Nc2nccc(-c3cnn4ncccc34)n2)c1`, the inhibition in assay [1] is -1.47%; in assay [2] it was 0.48%; in assay [3] it was 11.1%; in assay [4], 9.98%; in assay [5], 21.1%; in assay [6], 13.3%. The inhibition in assay [7] was 54.8%.

Turning to `CS(=O)(=O)CCNCc1ccc(-c2ccc3ncnc(Nc4ccc(OCc5ccccc5)cc4)c3c2)o1`, the inhibition in assay [1] is 2.22%; in assay [2], 1.54%; in assay [3], 1.78%; in assay [4] it was 3.3%; in assay [5], 6.64%; in assay [6] it was 2.93%. The inhibition in assay [7] was found to be 7.35%.

On to `CCOc1ccc2c(-c3ccnc(Nc4cc(OC)cc(C(F)(F)F)c4)n3)cnn2n1`, for which the inhibition was -1.65% in assay [1]; -3.8% in assay [2]; 0.63% in assay [3]; 1.55% in assay [4]; 5.25% in assay [5]; 3.62% in assay [6]. Also, the inhibition in assay [7] amounted to 12.8%.

As for `c1ccc(-c2n[nH]cc2-c2ccnc(-c3ccc(OCCn4ccnc4)cc3)c2)nc1`, the inhibition in assay [1] is -2.1%; in assay [2], 4.92%; in assay [3], 0.82%; in assay [4], 0.79%; in assay [5], 7.44%; in assay [6] it was 3.12%. In assay [7], the inhibition was determined as 14.5%.

Turning to `Cc1nnc(-c2cccc(-c3ccc(C(=O)NCC4CC4)cc3)c2)o1`, the inhibition in assay [1] is 1.67%; in assay [2], -1.48%; in assay [3], 2.66%; in assay [4], 3.32%; in assay [5], 5.55%; in assay [6], 4.33%. Moreover, the inhibition in assay [7] came to 7.83%.

`CNC(=O)c1cncc(/C=C/c2ccccc2C)c1`: the inhibition in assay [1] is -2.68%; in assay [2] it was -0.44%; in assay [3], 2%; in assay [4], 3.81%; in assay [5], 6.67%; in assay [6], 4.65%. Further, the inhibition in assay [7] amounted to 9.68%.

As for `NS(=O)(=O)c1cccc(N/C=C2\C(=O)Nc3ccccc32)c1`, the inhibition was 2.59% in assay [1]; 2.9% in assay [2]; 2.37% in assay [3]; 3.41% in assay [4]; 15.8% in assay [5]; 6.57% in assay [6]. Further, in assay [7], the inhibition amounted to 34%.

As for `Cc1c2ccc(N(C)c3ccnc(Nc4cccc(S(N)(=O)=O)c4)n3)cc2nn1C`, the inhibition was determined as 41% in assay [1]; 4.14% in assay [2]; 3.25% in assay [3]; 0.45% in assay [4]; 9.99% in assay [5]; 1.58% in assay [6]. The inhibition in assay [7] is 12.6%.

`CS(=O)(=O)CCNCc1ccc(-c2ccc3ncnc(Nc4ccc(OCc5cccc(C(F)(F)F)c5)cc4)c3c2)o1`: the inhibition in assay [1] is -2.29%; in assay [2] it was 2.1%; in assay [3] it was 3.11%; in assay [4], 1.61%; in assay [5], 5.55%; in assay [6], 4.24%. The inhibition in assay [7] worked out at 7.8%.

Take `O=C(O[C@H]1CN[C@H](C#Cc2cc3ncnc(Nc4ccc5c(cnn5Cc5ccccc5)c4)c3s2)C1)N1CCOCC1`: the inhibition was -1.71% in assay [1]; -1.41% in assay [2]; -0.48% in assay [3]; 1.16% in assay [4]; 4.4% in assay [5]; 3.12% in assay [6]. For the same compound, the inhibition in assay [7] was determined as 4.15%.

For the compound `CN(c1ccc(NC(=O)NCCN2CCOCC2)cc1)c1ccnc(Nc2ccc(CS(C)(=O)=O)cc2)n1`, the inhibition in assay [1] was 7.58%; in assay [2] it was -5.94%; in assay [3] it was 1.07%; in assay [4], 2.79%; in assay [5] it was 9.85%; in assay [6], 2.66%. For the same compound, in assay [7], the inhibition was determined as 14.7%.

Take `CN1CCC(n2cnc(-c3ccc(F)cc3)c2-c2ccnc(NCCO)n2)CC1`: the inhibition in assay [1] was 1.26%; in assay [2] it was -1.44%; in assay [3] it was 1.47%; in assay [4], 3.06%; in assay [5], 4.49%; in assay [6], 4.69%. Further, the inhibition in assay [7] came to 5.35%.

Consider `CC1(C)CC(n2cnc(-c3ccc(F)cc3)c2-c2ccnc(N)n2)CC(C)(C)N1`, for which the inhibition in assay [1] was found to be 2.12%; in assay [2], 4.73%; in assay [3], 0.49%; in assay [4], 0.31%; in assay [5], 5.05%; in assay [6], 2.37%. The inhibition in assay [7] was determined as 6.19%.

Take `NC(=O)c1ccc2c(-c3ccnc(NCCCO)n3)c(-c3ccc(F)cc3)nn2c1`: the inhibition is -4.3% in assay [1]; 1.46% in assay [2]; 2.22% in assay [3]; 5.47% in assay [4]; 7.44% in assay [5]; 6.54% in assay [6]. Moreover, the inhibition in assay [7] is 9.18%.

For `CCS(=O)(=O)c1ccc(OC)c(Nc2ncc(-c3cccc(C(C)=O)c3)o2)c1`, the inhibition in assay [1] is 8.87%; in assay [2], -3.46%; in assay [3], 1.19%; in assay [4] it was 0.47%; in assay [5], 4.65%; in assay [6] it was 2.77%. Further, the inhibition in assay [7] was 11.8%.

Take `O=C(Nc1n[nH]c2nnc(-c3cccnc3)cc12)C1CC1`: the inhibition was -3.13% in assay [1]; -0.42% in assay [2]; -0.13% in assay [3]; 0.99% in assay [4]; 4.69% in assay [5]; 2.42% in assay [6]. Further, in assay [7], the inhibition was 5.79%.

On to `CS(=O)(=O)Nc1ccc(-c2ccc3c(NC(=O)C4CC4)n[nH]c3c2)cc1`, for which the inhibition in assay [1] was 5.45%; in assay [2], -4.64%; in assay [3], 1.75%; in assay [4] it was 9.03%; in assay [5], 5.46%; in assay [6], 9.88%. In assay [7], the inhibition came out at 15.1%.

For `N#Cc1ccc2c(-c3ccnc(NC4CC4)n3)c(-c3ccc(F)cc3)nn2c1`, the inhibition in assay [1] was -2.54%; in assay [2], 0.03%; in assay [3] it was -0.5%; in assay [4] it was 2.1%; in assay [5] it was -2.22%; in assay [6], 1.24%. For the same compound, the inhibition in assay [7] was -0.08%.

As for `COc1ccc(-c2nn3ncccc3c2-c2ccnc(Nc3ccc(F)c(F)c3)n2)cc1`, the inhibition is -4.25% in assay [1]; -0.54% in assay [2]; 1.76% in assay [3]; 5.52% in assay [4]; 9.6% in assay [5]; 6.22% in assay [6]. Further, the inhibition in assay [7] is 7.92%.

`COc1cc(N2CCN(C(C)C)CC2)ccc1Nc1nc(Nc2cccc3ncccc23)c2cc[nH]c2n1`: the inhibition in assay [1] was 10.1%; in assay [2], 5.39%; in assay [3], -0.29%; in assay [4] it was 13%; in assay [5], 23.2%; in assay [6], 24.5%. Also, the inhibition in assay [7] came to 63%.

For `CCn1c(-c2nonc2N)nc2cncc(C(=O)NCCNC)c21`, the inhibition in assay [1] turned out to be 0.85%; in assay [2], 2.49%; in assay [3] it was 3.05%; in assay [4] it was 6.11%; in assay [5], 28.8%; in assay [6], 13%. The inhibition in assay [7] amounted to 51.8%.

Turning to `NS(=O)(=O)c1ccc(N/N=C2\C(=O)Nc3ccc(C(=O)NCc4ccncc4)cc32)cc1`, the inhibition is -3.37% in assay [1]; -2.46% in assay [2]; 1.57% in assay [3]; 5.05% in assay [4]; 11.6% in assay [5]; 6.07% in assay [6]. Moreover, the inhibition in assay [7] came out at 30.8%.

As for `Fc1ccc(Nc2nccc(-c3c(-c4ccc(C(F)(F)F)cc4)nn4ncccc34)n2)cc1F`, the inhibition in assay [1] is 1.86%; in assay [2] it was -4.78%; in assay [3] it was 1.81%; in assay [4] it was 5.42%; in assay [5], 7.08%; in assay [6], 5.93%. Further, in assay [7], the inhibition was determined as 10.4%.
